In assay [1] the target is Thyrotropin receptor (Homo sapiens) (UniProt P16473). Put plainly: qHTS assay to identify small molecule agonists of the thyroid stimulating hormone receptor (TSHR) signaling pathway (AID 1224843; calls by dose curve; further: nearly all actives have a fitted effect of over 45% in size). The method, boiled down:
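Agonist-mode screen: TSHR HEK293 cells received test chemicals for half an hour at room temperature, then HTRF cAMP detection reagents for one hour prior to fluorescence measurement. Each chemical ran as a 15-concentration series, triplicated.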

Assay [2] is described as follows: qHTS assay to identify small molecule agonists of the hypoxia (HIF-1) signaling pathway - cell viability counter screen (AID 1224844; calls by dose curve; further: nearly all actives have a fitted effect of over 50% in size). A digest of the protocol:
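In this counter screen, HRE-bla ME-180 cell viability after 17 hrs of compound exposure at 37C was read by CellTiter-Glo luminescence, multiplexed with the beta-lactamase reporter measurement.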

Assay [3] is described as follows: qHTS assay to identify small molecule agonists of H2AX (AID 1224845; active means well fitted activation curve with a large enough effect in the signal ratio in the repeat runs, not every such curve was filed as active; the % refers to the signal ratio). A digest of the protocol: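 Wild-type CHO-K1 cells, plated overnight, exposed 3hr at 37C to 15 concentrations (0.76% DMSO final). Lysed, then HTRF anti-pH2AX (S139) cryptate and anti-H2AX-d2 antibodies, 24 hr room temperature; 665/620 nm emission read.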
Assay [4] can be described thus: qHTS assay to identify small molecule agonists of H2AX - cell viability counter screen (AID 1224847; calls by dose curve; further: top concentration of the series differs between compounds; nearly all actives have a fitted effect of over 30% in size). The method, boiled down:
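We seed wild-type CHO-K1 cells overnight, treat them for 3 hr at 37C with compounds in 15-concentration series, and quantify remaining viability by CellTiter-Glo luminescence.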

Assay [5] can be described thus: qHTS RealTime-Glo MT Cell Viability Assay in HepG2 cells - 24 hour (AID 1224867). Further: nearly all actives have a fitted effect of over 50% in size. A digest of the protocol: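 HepG2 cells (600/well) were dispensed with RealTime-Glo reagents, incubated 5 h at 37 °C, then treated with compounds in DMSO for up to 40 h. Nonlytic NanoLuc luminescence reflecting viable cells was read at each stated time point.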
Assay [6] can be described thus: qHTS RealTime-Glo MT Cell Viability Assay in HEK293 cells - 32 hour (AID 1224868). Further: top concentration of the series differs between compounds; nearly all actives have a fitted effect of over 50% in size. A digest of the protocol:
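HEK293 cells seeded with NanoLuc/prosubstrate reagent, rested 5 h at 37 C, then dosed and kept at 37 C up to 40 h. Nonlytic real-time luminescence from viable cells read at 0, 8, 16, 24, 32 and 40 h.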

Assay [7] can be described thus: A CellTox Green Cytotoxicity Assay to monitor cytotoxicity in HEK293 cells - 0 hour (AID 1224869). Further: nearly all actives have a fitted effect of over 50% in size. A digest of the protocol: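 Real-time, in one plate: 600 HEK293 cells/well with dead-cell DNA dye, pinned compound after 5 h, 37 C incubation over 40 h; viable cells give no appreciable fluorescence.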
The nature of assay [8]: qHTS assay to identify small molecule antagonists of the estrogen related receptor (ERR) signaling pathway from Tox21 library (AID 1224848). Further: nearly all actives have a fitted effect of over 50% in size. Further: potency means the concentration at half of the fitted maximal effect. The method, boiled down:
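Quantitative high-throughput format: ERR reporter cells (2,000/well) pre-incubated 6 h, treated 18 h at 37 C with compounds in DMSO alongside positive and negative controls, then read by ONE-Glo luminescence.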

The nature of assay [9]: qHTS assay to identify small molecule agonists of the estrogen related receptor (ERR) signaling pathway from Tox21 library (AID 1224849; calls by dose curve; further: nearly all actives have a fitted effect of over 15% in size). As to conditions: ERR reporter cell line, ONE-Glo luciferase, 18 h; at 92.4 µM (top of the series) unless noted. The method, boiled down: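 Luciferase activity in ERR pathway reporter cells served as the agonist readout; exposure lasted 18 h at 37 C, with ONE-Glo detection after 30 min at room temperature.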

Assay [10] in a line: qHTS assay to identify small molecule agonists of the hypoxia (HIF-1) signaling pathway (AID 1224846; active means well fitted activation curve with a large enough effect in the signal ratio in the repeat runs, not every such curve was filed as active; the % refers to the signal ratio). A digest of the protocol: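 ME-180 HRE-bla reporter cells; compounds in DMSO, 17 h at 37C; read-out beta-lactamase via CCF4-AM FRET.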

Molecules are shown by their SMILES. Unmarked numbers belong to inactive results. Records with an inconclusive call do not appear. Active and inactive are the calls of the source. Unless noted, the call rests on the fitted dose curve; in most records, active means well fitted curve in the direction sought with a large enough effect in the repeat runs; inconclusive means weak or mixed curves; inactive means no such curve, though single readings can be large; an effect the other way counts as inactive or inconclusive.
On the % scale 0 is the no-effect control and ±100 the full control effect.

Chain of Thyrotropin receptor (Homo sapiens) (P16473 whole entry, looked up): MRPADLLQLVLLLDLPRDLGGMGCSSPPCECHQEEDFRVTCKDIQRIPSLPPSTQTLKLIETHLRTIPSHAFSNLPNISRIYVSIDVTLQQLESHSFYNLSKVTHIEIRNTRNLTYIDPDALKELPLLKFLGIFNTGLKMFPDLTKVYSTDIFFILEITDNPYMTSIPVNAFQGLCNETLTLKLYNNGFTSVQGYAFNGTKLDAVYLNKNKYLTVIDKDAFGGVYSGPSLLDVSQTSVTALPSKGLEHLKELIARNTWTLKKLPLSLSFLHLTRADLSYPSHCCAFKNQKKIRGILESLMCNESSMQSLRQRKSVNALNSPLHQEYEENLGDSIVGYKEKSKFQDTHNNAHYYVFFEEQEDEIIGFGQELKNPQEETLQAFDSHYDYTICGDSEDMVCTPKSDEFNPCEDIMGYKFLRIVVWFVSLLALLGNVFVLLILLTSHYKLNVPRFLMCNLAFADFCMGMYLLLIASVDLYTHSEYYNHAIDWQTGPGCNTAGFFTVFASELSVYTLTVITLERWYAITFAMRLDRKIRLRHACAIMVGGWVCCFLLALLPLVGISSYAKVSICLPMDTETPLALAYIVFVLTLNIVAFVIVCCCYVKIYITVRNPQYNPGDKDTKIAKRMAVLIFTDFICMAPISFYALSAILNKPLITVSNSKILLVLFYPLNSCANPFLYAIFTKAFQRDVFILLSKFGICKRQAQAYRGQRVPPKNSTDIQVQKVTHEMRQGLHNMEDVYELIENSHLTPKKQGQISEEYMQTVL

As to `O=C(O)Cc1ccc(Cl)cc1Cl`, the Potency entry in assay [1], in assay [4] and in assay [6] was “inactive” throughout. Also, the result in assay [2], in assay [3], in assay [5] and in assay [7] was inactive.
For the compound `COc1cc(N)ccc1C`, the Potency entry in assay [1], in assay [4] and in [6] was “inactive” throughout. In addition, the compound was classed as inactive in [2], in [3], in assay [5] and in assay [7]. In addition, the Potency in [8] was 27 µM (active). Also, the activity change, positive = activation in assay [9] was -31.2%.
For `C=C1CC/C=C(\C)CC[C@@H]2[C@@H]1CC2(C)C`, the Potency result in assay [1], in [4], in [8] and in [6] was “inactive” throughout. The call in assay [2], in assay [3], in [5] and in assay [7] was inactive. The activity change, positive = activation in assay [9] is 0.265%.
For `Cc1cccc(C)c1OCC(C)N` (stereo unspecified), the Potency entry in assay [1], in assay [4], in [8] and in assay [6] was “inactive” each time. The compound was classed as inactive in assay [2], in assay [3], in assay [5] and in assay [7]. In addition, the activity change, positive = activation in assay [9] is -2% [at 42.5 µM].
Consider `CCCOC(=O)C(C)O` (stereo unspecified), for which the Potency entry in [1], in [4] and in assay [6] was “inactive” in each case. The call in [2], in assay [3], in assay [5] and in [7] was inactive.
For the compound `O=C1c2ccccc2C(=O)C1c1ccccc1`, the Potency entry in assay [1], in assay [4] and in assay [6] was “inactive” in each case. In addition, the outcome in assay [2], in assay [3], in assay [5] and in assay [7] was inactive.
`CCCCCCCCC1CCC(=O)O1` (stereo unspecified): the Potency entry in assay [1], in assay [4] and in [6] was “inactive” throughout. For the same compound, the call in [2], in [3], in assay [5] and in assay [7] was inactive.
For `C[C@@H]1O[C@@H](O[C@@H]2[C@@H](O)[C@H](OCCc3ccc(O)c(O)c3)O[C@H](CO[C@@H]3O[C@H](CO)[C@@H](O)[C@H](O)[C@H]3O)[C@H]2OC(=O)/C=C/c2ccc(O)c(O)c2)[C@H](O)[C@H](O)[C@H]1O`, the result in assay [2] and in assay [7] was inactive. Moreover, the Potency result in [4] is “inactive”.
Regarding `CCCCCCCCC(=O)Cl`, the call in assay [2], in assay [3], in assay [5] and in assay [7] was inactive. Moreover, the Potency result in [4] and in assay [6] was “inactive” in each case. Also, the activity change, positive = activation in assay [9] is 0.757%.
For `C[C@@H](Oc1ccc(CNC(=O)c2cccnc2Oc2ccc3c(c2)OCO3)c(F)c1)C(=O)O`, the compound was called inactive in assay [2], in assay [3], in [10] and in assay [7]. Besides, the Potency result in assay [4] and in [8] was “inactive” throughout. For the same compound, in assay [9], the activity change, positive = activation was 4.43%.
As for `CN=C(NC#N)Nc1ccc(C2=NNC(=O)CC2C)cc1` (stereo unspecified), the compound was called inactive in assay [2], in [3], in assay [5] and in assay [7]. Further, the Potency result in assay [4], in assay [8] and in assay [6] was “inactive” in each case. In addition, the activity change, positive = activation in assay [9] is 5.55% [at 42.5 µM].
On to `OCCC(F)(F)C(F)(F)C(F)(F)C(F)(F)C(F)(F)C(F)(F)C(F)(F)C(F)(F)F`, for which the compound was classed as inactive in assay [3], in assay [10], in assay [5] and in [7]. Further, the Potency result in assay [4] and in [8] was “inactive” in each case.
With `ClCCCl`, the compound was classed as inactive in [2], in assay [3], in assay [10] and in assay [7]. The Potency entry in [4] and in [6] was “inactive” in each case. In addition, in assay [9], the activity change, positive = activation was 12.2%.
For the compound `OC[C@H](Cc1cccc(O)c1)[C@H](CO)Cc1cccc(O)c1`, the result in assay [2], in [3], in assay [10], in assay [5] and in assay [7] was inactive. Also, in assay [4], the Potency entry was “inactive”. In [9], the activity change, positive = activation was -21.1%.
With `CCCCCCOC(=O)CC`, the outcome in [2], in [3], in assay [5] and in [7] was inactive. Also, the Potency result in assay [4], in [8] and in [6] was “inactive” each time. Further, the activity change, positive = activation in assay [9] is -0.0388%.
For `CCCCOCCOC(=O)COc1nc(Cl)c(Cl)cc1Cl`, the compound was called inactive in [3] and in [7]. The Potency result in [4], in assay [8] and in assay [6] was “inactive” throughout. Besides, in assay [9], the activity change, positive = activation is 0.145%.
Take `CCC(C)(CCC(C)C)C(=O)O` (stereo unspecified): the compound was classed as inactive in [2], in [3], in assay [10], in assay [5] and in [7]. Further, the Potency result in assay [4] and in assay [8] was “inactive” throughout. The activity change, positive = activation in assay [9] is -1.46%.
Turning to `CC(=O)Nc1ccc(S(=O)(=O)Cl)cc1`, the outcome in assay [2], in assay [3], in [10], in assay [5] and in [7] was inactive. For the same compound, the Potency entry in assay [4], in assay [8] and in assay [6] was “inactive” in each case. Also, in [9], the activity change, positive = activation is -0.863%.
With `CC(=O)c1ccc2c(c1)Cc1ccccc1-2`, the outcome in assay [2], in assay [3], in [10], in assay [5] and in [7] was inactive. Also, in [6], the Potency entry is “inactive”.
Turning to `COc1ccc(-c2cc(=O)c3c(O)cc(O[C@@H]4O[C@H](CO[C@@H]5O[C@@H](C)[C@H](O)[C@@H](O)[C@H]5O)[C@@H](O)[C@H](O)[C@H]4O)cc3o2)cc1O`, the result in assay [2], in [5] and in assay [7] was inactive. For the same compound, the Potency result in [4] and in assay [8] was “inactive” throughout. The activity change, positive = activation in assay [9] was -13.8% [at 42.5 µM].
Turning to `CCCOC(OCCC)OCCC`, the outcome in [2], in assay [3], in assay [10], in assay [5] and in [7] was inactive. For the same compound, the Potency entry in [4], in [8] and in [6] was “inactive” throughout. Besides, the activity change, positive = activation in assay [9] was 4.24%.
Turning to `C=C(C)C(=O)OCC(C)(C)COC(=O)C(=C)C`, the outcome in [2], in assay [3], in assay [10], in assay [5] and in assay [7] was inactive. Moreover, the Potency result in assay [4], in assay [8] and in assay [6] was “inactive” each time. Besides, the activity change, positive = activation in [9] was 0.866%.
As to `O=C1c2ccccc2C(=O)N1CCl`, the compound was classed as inactive in assay [2], in assay [3], in [10], in assay [5] and in [7]. For the same compound, the Potency result in assay [4] is “inactive”. Moreover, in assay [9], the activity change, positive = activation was 0.282%.
`CC(C)(C)NC(N)=O`: the outcome in assay [2], in [3], in [10], in assay [5] and in assay [7] was inactive. Further, the Potency result in assay [4] and in assay [6] was “inactive” in each case. For the same compound, in assay [9], the activity change, positive = activation is 2.65%.

For the origin of these results see PubChem BioAssay (Tox21).
